Inconclusive results are not listed. Calls of active or inactive are those of the source. Calls follow the shape of the dose curve; as a rule, active = well fitted inhibition curve with a large enough effect; inconclusive = small, poorly fitted or top-dose-only effect; inactive = flat fitted curve, though single readings scatter.
Tests used:
Assay in all cases: qHTS profiling for inhibitors of Plasmodium falciparum proliferation (AID 504749); also: nearly all actives have a fitted effect of over 60% in size
Settings in all cases: P. falciparum in erythrocytes, SYBR Green DNA, 72 h; series mostly up to 28.7 µM
[1] = test system: CP262
Outline: (§1)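 Fluorescence of SYBR Green-bound parasite DNA, read at 485/535 nm, served as the growth measure. Infected erythrocytes were cultured with compound 72 h; artemisinin (0.29 uM) and DMSO wells defined the normalization range.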

[2] = test system: CP265
Outline: as §1

[3] = test system: CP266
Outline: as §1

[4] = test system: CP268
Outline: as §1

[5] = test system: CP269
Outline: as §1

[6] = test system: CP286
Outline: as §1

[7] = test system: CP291
Outline: as §1

[8] = test system: CP297
Outline: as §1

[9] = test system: CP305
Outline: as §1

[10] = test system: CP315
Outline: as §1

Measured: Potency

Nc1ncnc2c1ncn2[C@@H]1O[C@H](COP(=O)(O)O)[C@@H](O)[C@H]1O
inactive: all assays above

CC(=O)Nc1ccc(C(=O)O)cc1
inactive: all assays above

CCOC(=O)c1cccnc1
inactive: all assays above

CCN(CC)CCOC(=O)C(c1ccccc1)c1ccccc1
inactive: all assays above

O=C1c2cccc(O)c2C(=O)c2c(O)cccc21
inactive: all assays above

CNCc1ccccc1
inactive: all assays above

C=CCNC(N)=S
inactive: all assays above

CC[N+](C)(CC)CCOC(=O)C1c2ccccc2Oc2ccccc21
inactive: all assays above

Cc1cccc(Nc2ccccc2C(=O)O)c1C
inactive: all assays above

Nc1ccncc1N
inactive: all assays above

NC(=O)CC[C@@H](N)C(=O)O
inactive: all assays above

CCOC(=O)[C@H](CCc1ccccc1)N[C@@H](C)C(=O)N1CCC[C@H]1C(=O)O
inactive: all assays above

O=C(O)c1ccc[n+]([O-])c1
inactive: all assays above

CC(=O)OC[C@H]1O[C@@](COC(C)=O)(O[C@H]2O[C@H](COC(C)=O)[C@@H](OC(C)=O)[C@H](OC(C)=O)[C@H]2OC(C)=O)[C@@H](OC(C)=O)[C@@H]1OC(C)=O
inactive: all assays above

CCCOC(=O)c1ccc(N)cc1
inactive: all assays above

CC(=O)NS(=O)(=O)c1ccc(N)cc1
inactive: all assays above

COc1ccc(O)cc1
inactive: all assays above

CC(N)CCCC(C)(C)O (configuration not stated)
inactive: all assays above

Cc1c(NC(=O)c2cccnc2)c(=O)n(-c2ccccc2)n1C
not listed: [10]
inactive: all other assays above

COc1nccnc1NS(=O)(=O)c1ccc(N)cc1
not listed: [10]
inactive: all other assays above

Cc1onc(-c2ccccc2)c1-c1ccc(S(N)(=O)=O)cc1
not listed: [10]
inactive: all other assays above

CC(O)CCCCn1c(=O)c2c(ncn2C)n(C)c1=O (configuration not stated)
inactive: all assays above

COc1cc(O)cc(O)c1
inactive: all assays above

CCCC(O)C(CC)CO (configuration not stated)
inactive: all assays above

Nc1ccc(S(=O)(=O)c2ccc(N)cc2)cc1
inactive: all assays above

O=C(CCBr)N1CCN(C(=O)CCBr)CC1
inactive: all assays above

CC(C)CCCC(C)CCCC(C)CCCCC(C)CCCC(C)CCCC(C)C (configuration not stated)
inactive: all assays above

CCN(CC)C(=O)c1cccc(C)c1
inactive: all assays above

Cc1c(Cn2ccnc2)c2ccccc2n1CCC(=O)O
inactive: all assays above

CC(=O)Oc1cccc(C)c1
inactive: all assays above

FC(F)(F)C(Cl)Br (configuration not stated)
inactive: all assays above

O=C(NCCCN1CCOCC1)c1ccc(Cl)cc1
inactive: all assays above

O=C(/C=C/c1ccccc1)OCc1ccccc1
inactive: all assays above

O=c1[nH]cnc2nc[nH]c12
inactive: all assays above

Cc1cccc(C(=O)O)c1O
inactive: all assays above

OC[C@@H](O)[C@@H](O)[C@H](O)[C@H](O)CO
inactive: all assays above

CC1CC(OC(=O)c2ccccc2O)CC(C)(C)C1 (configuration not stated)
inactive: all assays above

CC(C(=O)O)c1ccc2c(c1)Cc1cccnc1O2 (configuration not stated)
inactive: all assays above

C=CCSCC1Nc2cc(Cl)c(S(N)(=O)=O)cc2S(=O)(=O)N1 (configuration not stated)
inactive: all assays above

CC(C)CCOC(=O)c1ccc(N(C)C)cc1
inactive: all assays above

CCCCOC(=O)c1ccc(N)cc1
inactive: all assays above

CC(CSC(=O)c1ccccc1)C(=O)N1C[C@@H](Sc2ccccc2)C[C@H]1C(=O)O (some centres not stated)
inactive: all assays above

C[N+](C)(C)CC[N+]1(C)Cc2c(Cl)c(Cl)c(Cl)c(Cl)c2C1
inactive: all assays above

NS(=O)(=O)c1cc2c(cc1C(F)(F)F)NCNS2(=O)=O
inactive: all assays above

NNC(=O)CP(=O)(c1ccccc1)c1ccccc1
inactive: all assays above

O=C(O)c1cc(=O)c2ccccc2o1
inactive: all assays above

O=C(O)c1ccc(OCCCOc2ccc(C(=O)O)cc2)cc1
inactive: all assays above

O=C(O)CCC(=O)O
inactive: all assays above

Cc1cccc(C)c1NC(=O)CC12CCCN1CCC2
inactive: all assays above

CC(C)(C)C(=O)OCOC(=O)[C@@H]1N2C(=O)[C@@H](NC(=O)[C@H](N)c3ccccc3)[C@H]2SC1(C)C
inactive: all assays above

Reference: PubChem BioAssay (NCATS)
